PLCb3 inh: human PLC-beta3 inhibitors, primary screen, biochemical, fluorescence; Purified PLC-beta3, fluorogenic substrate; actives 0.18% (n = 370,000); 1-phosphatidylinositol 4,5-bisphosphate phosphodiesterase beta-3 (Homo sapiens), Q01970; inhibition, % at 12.2 µM; in the data active = inhibition above about 11%;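 also: 0% = median of compound wells on plate and 100% = full blocker control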
ADAM17 inh: ADAM17 inhibitors, primary screen, biochemical, QFRET. AID 720648, 2013. inhibition, % at 6.95 µM. Disintegrin and metalloproteinase domain-containing protein 17 (Homo sapiens), P78536. actives 0.83% (n = 370,000). recombinant ADAM17, EDANS/DABCYL FRET peptide cleavage;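 active = inhibition above the mean of compounds lying between control limits plus 3 SD, set per campaign, cut at about 8.5% in these data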;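 also: 0% = DMSO-only wells as the low control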
PLCg1 inh: PLC-gamma1 enzyme inhibitors, primary screen, biochemical, fluorescence, purified enzyme; 1-phosphatidylinositol 4,5-bisphosphate phosphodiesterase gamma-1 (Homo sapiens), P19174; inhibition, % at 12.2 µM; actives 0.84% (n = 370,000); fluorogenic substrate; in the data active = inhibition above about 9.5%
KLK7 zymogen act: proKLK7 zymogen activators, primary screen, biochemical, fluorescence intensity; activation, % at 7 µM; purified proKLK7, EDANS-DABCYL substrate fluorescence; 100% is mature enzyme control, 0% vehicle; AID 652039, 2013; actives 0.9% (n = 370,000);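 active = activation above the mean of all tested compounds plus 3 SD, computed per campaign excluding outliers beyond control limits, cut at about 13% in these data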
Target sequence (P49862 whole entry, looked up): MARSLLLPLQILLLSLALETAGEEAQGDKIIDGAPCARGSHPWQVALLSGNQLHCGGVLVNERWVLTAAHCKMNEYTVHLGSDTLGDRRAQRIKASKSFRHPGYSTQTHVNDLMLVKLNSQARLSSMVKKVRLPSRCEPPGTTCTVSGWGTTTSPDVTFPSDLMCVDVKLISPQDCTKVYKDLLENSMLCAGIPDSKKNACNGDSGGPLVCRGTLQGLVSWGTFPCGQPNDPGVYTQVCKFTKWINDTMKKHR
ADAM10 inh: human ADAM10 inhibitors, primary screen, biochemical, QFRET, HTS; AID 720582, 2013; actives 0.62% (n = 370,000); inhibition, % at 7 µM; recombinant ADAM10, EDANS/DABCYL FRET peptide cleavage, 3 h;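 active = inhibition above a per-campaign cutoff equal to the mean of compounds falling between control-based bounds plus 3 SD, cut at about 20% in these data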;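 also: 0% = DMSO wells while the 100% control is not disclosed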
proKLK7 act conf: proKLK7 zymogen activators, confirmation, biochemical, fluorescence intensity, triplicate; activation, % at 7 µM; purified proKLK7, EDANS-DABCYL substrate fluorescence; scaled: vehicle 0, mature enzyme 100; shares compounds with KLK7 zymogen act; actives 68% (n = 3,200);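 active = activation, as change over the incubation, above the mean of all tested compounds plus 3 SD, cut at about 13% in these data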
EDANS interfere: EDANS-DABCYL substrate optical interference, artefact control for kallikrein-7 zymogen activator project, biochemical, fluorescence intensity, high throughput. shares compounds with KLK7 zymogen act. no enzyme, 4 h; solvent 0%, active enzyme control 100%. activation, % at 7 µM. actives 80% (n = 3,200);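 active = activation above the all-compound mean plus 3 SD, ignoring values outside control-based bounds, cut at about 4.8% in these data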;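 also: value is the 4 h activation minus the activation read at time zero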
The depositor's hits bear a star; i = inactive; · = no result shown; ! = not active in a repeat. The list is not random: actives were taken first. Their share in the collection is about 2.9%.

SMILES	PLCb3 inh	ADAM17 inh	PLCg1 inh	KLK7 zymogen act	ADAM10 inh	proKLK7 act conf	EDANS interfere
CCOc1ccc(NC(=O)CN2C(=O)NC3(CCCCCC3)C2=O)cc1	2	0	2	0	-3	·	·
Cc1cccn2c(=O)c3cc(C(=O)NCCN4CCOCC4)c(=N)n(Cc4ccc(F)cc4)c3nc12	-410	-445	-256	17*	i	-12	-6
CC(=O)Oc1ccc2c(=O)c(-c3ccccc3)coc2c1	-418	-102	-271	90*	-288	274*	247*
CSc1nc2ccc(Cl)cc2[nH]1	-2	-2	4	0	-2	·	·
COc1ccc2c(c1)CN1C(=O)N(Cc3ccc(F)cc3)S(=O)(=O)CC21 (stereo not given)	-4	4	-3	1	-2	·	·
CC(C(=O)O)N1c2cccc3cccc(c23)S1(=O)=O (stereo not given)	i	-123	i	22*	-296	27*	28*
COc1ccc(C2Nc3ccccc3C(=O)N2Cc2ccco2)cc1CN1C(=O)c2ccccc2C1=O (stereo not given)	-18	-32	-13	30*!	-106	11	5.8*
CCOCCCn1c(=NC(C)=O)c(C#N)cc2c(=O)n3cccc(C)c3nc21	-212	i	-142	12	i	·	·
S=C(NC1CCCCC1)N(CCc1ccccc1)CCc1ccccc1	-1	-1	0	0	-2	·	·
CCOC(=O)c1c(C)[nH]c(C(=O)OC(C)C(=O)Nc2ccccc2OC)c1C (stereo not given)	-18	1	-5	0	9	·	·
O=C(COc1ncnc2ccccc12)N1CCN(c2ccccc2)CC1	1	-3	1	0	-3	·	·
O=C(Nc1c(-c2ccc(C(F)(F)F)cc2)nc2ncccn12)C1CC1	i	-270	i	27*	i	29*	27*
CCOC(=O)c1cc2c(=O)n3cccc(C)c3nc2n(CC2CCCO2)c1=NC(C)=O (stereo not given)	-196	-252	-150	15*!	i	6	7.0*
O=C(Oc1ccc2ccc(=O)oc2c1)c1ccco1	i	i	i	180*	i	705*	729*
COc1ccc(C(=O)Oc2ccc3ccc(=O)oc3c2)cc1	-94	-48	-63	19*	-111	122*	128*
COC(=O)c1c(C#N)c(N)nc2c1CCCC2	i	i	i	78*	i	72*	75*
Nc1ccc2nn(-c3ccc(F)cc3)nc2c1	i	-219	i	45*	i	66*	77*
C=CCOC(=O)N[C@H](c1ccc(-c2ccccc2)cc1)[C@H](C)/C=C/CC(=O)OC	3	5	1	1	11	·	·
CC(C)Cn1c(N)c(C(=O)COC(=O)c2nccnc2N)c(=O)n(C)c1=O	-461	i	-337	13*	i	4	1
O=C1c2ccccc2NC(c2ccco2)N1NS(=O)(=O)c1ccccc1 (stereo not given)	-137	-87	-113	14*	-242	3	4.8*
COc1cccc(C=Nc2ccccc2C(=O)Nc2nccs2)c1OC	i	-373	i	25*	i	-65	-49
Cc1cc(C)c2c(n1)nn1c(NCCOCCO)cc(C)nc21	i	i	i	61*	i	78*	80*
CCCCOc1ccc(N2C(=O)CC(N(O)c3ccccc3)C2=O)cc1 (stereo not given)	-3	2	2	33*	0	36*	33*
O=C(Cc1cccc(NC(=O)C2CCCN(C(=O)c3ccccc3)C2)c1)Nc1ccc(C(=O)N2CCOCC2)cc1 (stereo not given)	5	-2	2	0	2	·	·
COC(=O)c1ccc2c(C)c(C3(O)CCCCC3)[nH]c2c1	i	i	i	38*	i	-80	-82
SMILES	PLCb3 inh	ADAM17 inh	PLCg1 inh	KLK7 zymogen act	ADAM10 inh	proKLK7 act conf	EDANS interfere
C[C@H](O)[C@@H]1CN2CCc3c([nH]c4ccccc34)[C@@H]2C[C@@H]1N(C)C(=O)Nc1ccc(F)cc1	-471	-60	-325	16*	-218	3	2
N#Cc1cccc(OC[C@@H](O)CN2CCC(C(O)(c3ccccc3)c3ccccc3)CC2)c1	3	3	2	1	3	·	·
CC(=O)N(C(C)=O)c1ncc2c([nH]c3ccccc32)c1C#N	-224	-88	-162	19*	-283	25*	25*
COC(=O)[C@]12C[C@H](CC(=O)NCCCCc3ccccc3)C(=O)N(Cc3ccco3)C1=C[C@H](C1CCCC1)O[C@@H]2C	2	1	-2	0	16	·	·
CCOc1ccc(-n2c(COc3ccc(C)cc3)nnc2SCC(=O)Nc2ccc(F)c(F)c2)cc1	0	3	1	0	12	·	·
COC(=O)c1cc2c(s1)-c1ccccc1OC2	i	i	i	82*	i	76*	80*
CS(=O)(=O)Nc1ccc(-c2cncc3nccn23)cc1	-137	-143	-108	16*	i	3	4.5*
Cc1nc2nc(-c3ccccc3)cn2nc1C	i	i	i	64*	i	70*	72*
O=C(C1CCC1)N1CCc2cc(S(=O)(=O)N3CCCC3)ccc21	0	0	1	0	-2	·	·
CC(=O)O[C@H]1C=C[C@@H](C#Cc2ccc(C(C)(C)C)cc2)O[C@@H]1COC(=O)Nc1ccccc1	-5	0	-6	0	0	·	·
Cc1cccc(N2CCN(C(=O)C3CCC(CNS(=O)(=O)c4cccs4)CC3)CC2)c1C (stereo not given)	-10	4	-4	0	12	·	·
Cc1ccc(-c2nc3ncccn3c2NC(=O)Nc2ccc(F)cc2)cc1	i	-149	i	13*	i	-13	-7
CC(C(=O)Nc1ccccc1Br)c1ccc([N+](=O)[O-])cc1 (stereo not given)	2	2	0	0	7	·	·
COc1ccc2oc(=O)c(C(=O)N3CCN(C(=O)c4ccco4)CC3)cc2c1	i	-310	i	26*	i	27*	30*
COc1ccc2nc(N3CCC(O)CC3)c(C#N)cc2c1	i	-117	i	16*	-367	61*	72*
CCN(C(=O)COC(=O)c1[nH]c(=O)[nH]c(=O)c1N)c1ccccc1	-6	-7	0	13*	-9	24*	28*
COc1ccc(-c2cc(-c3ccccc3)n3ncnc3n2)cc1	i	i	i	30*	i	25*	-24
COC(=O)c1scc2c(=O)cc(C(F)(F)F)[nH]c12	i	-242	i	59*	i	76*	83*
Cc1c(C)c2ccc(OCC(=O)N[C@@H](Cc3ccccc3)C(=O)O)cc2oc1=O	-81	-185	-60	0	i	·	·
O=C(Cc1cccc2ccccc12)N/N=C1\CCCc2ccccc21	-5	-3	-4	1	-11	·	·

Compound activity as filed in PubChem BioAssay.
